High-throughput results deposited in PubChem BioAssay by Broad Institute.
A selection: hits, their analogues and other compounds. The true share with any hit is near 2.1%.
ERAP1 inh = blocks human ERAP1 aminopeptidase activity. recombinant ERAP1, Leu-AMC fluorescence, 60 min. inhibition, % at 10.7 µM. 0.15% of 340,000 active. AID 652197;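 active means mean replicate inhibition of at least 30%, or all replicates individually reaching that 30% level; inactive means mean below 30% and not every replicate reaching it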;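 further: 0% = neutral control wells and 100% = L-leucinethiol positive control wells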
Target sequence (Q9NZ08 whole entry, looked up): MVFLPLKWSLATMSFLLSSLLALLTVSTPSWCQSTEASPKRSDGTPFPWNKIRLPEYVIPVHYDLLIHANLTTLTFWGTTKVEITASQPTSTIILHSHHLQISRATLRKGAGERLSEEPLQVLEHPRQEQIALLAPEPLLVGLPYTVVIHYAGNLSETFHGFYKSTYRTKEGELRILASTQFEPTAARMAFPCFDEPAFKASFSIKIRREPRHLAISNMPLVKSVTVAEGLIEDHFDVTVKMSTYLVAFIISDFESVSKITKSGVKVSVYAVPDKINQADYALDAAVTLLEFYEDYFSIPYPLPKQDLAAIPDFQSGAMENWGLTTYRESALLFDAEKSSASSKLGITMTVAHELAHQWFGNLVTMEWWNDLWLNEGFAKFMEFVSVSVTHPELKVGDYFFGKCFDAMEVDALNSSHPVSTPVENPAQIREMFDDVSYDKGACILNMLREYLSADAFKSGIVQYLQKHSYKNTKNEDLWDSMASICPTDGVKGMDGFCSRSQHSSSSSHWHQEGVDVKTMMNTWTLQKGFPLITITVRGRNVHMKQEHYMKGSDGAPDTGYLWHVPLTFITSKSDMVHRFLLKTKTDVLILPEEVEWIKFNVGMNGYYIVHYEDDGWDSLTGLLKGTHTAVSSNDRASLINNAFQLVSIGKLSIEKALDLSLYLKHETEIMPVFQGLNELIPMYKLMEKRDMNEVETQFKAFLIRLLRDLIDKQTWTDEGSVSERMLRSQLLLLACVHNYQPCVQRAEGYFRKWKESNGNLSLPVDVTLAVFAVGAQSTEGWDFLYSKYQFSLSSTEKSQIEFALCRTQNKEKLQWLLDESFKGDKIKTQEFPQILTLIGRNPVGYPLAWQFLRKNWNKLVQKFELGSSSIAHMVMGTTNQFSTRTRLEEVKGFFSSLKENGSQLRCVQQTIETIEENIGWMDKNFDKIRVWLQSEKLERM
ARNT-TACC3 inh = ARNT/TACC3 interaction disruption | AlphaScreen His-ARNT PAS-B/GST-TACC3 binding, luminescence; TACC3 fragment carries E629A point mutation | 0.66% of 390,000 active | Q9Y6A5 | inhibition, % at 9.99 µM;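 active means mean inhibition of replicates at least 50% and at least half of replicates each reaching 50%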;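 further: 0% = complete ARNT plus TACC3 wells and 100% = ARNT alone without TACC3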
Ecoli rRNA inh = inhibitors of bacterial rRNA selective over humanized ribosomes | E. coli WT GFP vs humanized-ribosome RFP mutants, fluorescence, 24 h; hits give low values; DMSO median 0, no signal -100 | GFP signal change (wild-type ribosome), % (test concentration not listed) | 1.6% of 350,000 active | AID 720706;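 active means significant combined selectivity score with lowered wild-type GFP, culture density cut under 30%, mutant RFP and density less affected; inactive means any of these conditions unmet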
PvdQ inh = P. aeruginosa PvdQ acylase inhibition. purified PvdQ acylase, fluorescence plate reader. inhibition, % at 10 µM. 0.063% of 340,000 active. AID 488965; in the data active means inhibition above about 30%, passing the limit was not always enough;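 further: 0% = vehicle neutral wells and 100% = reference inhibitor wells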
F508del corr = CFTR F508del correction in bronchial cells | CFBE cells, YFP halide quenching; stimulated with forskolin plus potentiator P3; % fluorescence drop versus neutral controls | activity (quench increase), % at 7.58 µM | 0.36% of 350,000 active;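 active means mean added fluorescence quench of at least 8% versus neutral control, with both replicates also reaching 8%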;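 further: cells transiently co-express mutant CFTR-F508del with the halide-sensitive YFP; corrector assay measuring rescue of mutant channel to the surface after 24 h compound exposure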
Active calls of the source: *; / = no result given.

SMILES | ERAP1 inh | ARNT-TACC3 inh | Ecoli rRNA inh | PvdQ inh | F508del corr
CCNC(=O)N1c2ccc(OCC)cc2C(C)=CC1(C)C | / | 45 | / | 1 | /
Cc1nc(Nc2ccc(S(N)(=O)=O)cc2)sc1C(=O)Nc1ccccc1 | -1 | 5 | -35* | -6 | 0
O=c1oc2ccccc2c(Nc2cc3ccccc3cc2O)c1[N+](=O)[O-] | 4 | 18 | -60 | 1 | 8.5*
CC(C)(C)OC(=O)N1CCC[C@H]1C(=O)N/N=C/c1cccc2cccnc12 | 1 | 91* | -3 | 2 | 2
C[C@H](O)C#Cc1ccc([C@@H]2[C@H]3CN(C(=O)c4ccncc4)CCCCN3[C@H]2CO)cc1 | 1 | -9 | 3 | / | -2
COC(=O)c1c(CC[C@@H](CO)NC(=O)N[C@H](Cc2ccccc2)Cn2cc(-c3ccccn3)nn2)oc(C(C)=O)c1C(=O)OC | 1 | 22* | / | / | 2
Cc1cccc(N2CCc3c2nc2ccc(Br)cc2c3N)c1 | 4 | 0 | -49* | -4 | 0
O=C1Nc2ccccc2/C1=C\C(=O)c1ccccc1 | 2 | -22 | -19* | 1 | 2
C[C@H](CO)N1C[C@H](C)[C@@H](CN(C)S(=O)(=O)c2ccc(F)cc2)OCc2ccccc2-c2ccccc2C1=O | / | / | 8 | / | /
O=C(C[C@H]1CC[C@@H]2[C@H](COC[C@H](O)CN2Cc2ccc(Cl)cc2)O1)NCCc1ccccc1 | 1 | -15 | -3 | / | 0
CC1Cc2ccccc2N1S(=O)(=O)c1cnc(Cl)c(Cl)c1 (stereo not given) | -2 | -20 | 4 | -14 | -1
O=C(COC(=O)c1ccc([N+](=O)[O-])s1)NC(=O)NCc1ccccc1 | 0 | / | / | 4 | 3
CCCn1c(=O)c2ccccc2n2c(SCCOc3ccc(OC)cc3)nnc12 | 0 | -2 | -18* | 5 | 4
C[C@@H]1CN([C@@H](C)CO)C(=O)c2cc(NC(=O)Nc3cccc4ccccc34)ccc2O[C@@H](C)CCCCO[C@H]1CN(C)C(=O)Nc1cccc2ccccc12 | -2 | -13 | 3 | / | 3
COc1ccc(S(=O)(=O)N2CCN(CCOc3ccccc3Cl)CC2)cc1OC | 2 | / | -7 | 14 | 17*
O=C(COC(=O)c1ccc([N+](=O)[O-])o1)NC1CCS(=O)(=O)C1 (stereo not given) | -2 | 31* | 5 | -7 | -1
COc1ccc(S(=O)(=O)Nc2cccc3ccc(O)cc23)cc1 | / | -5 | -28 | 2 | 14*
CC(=O)C1=C(c2ccccc2)N(C(C)=O)n2c(C)nnc2S1 | 5 | 35* | -3 | -4 | /
CC(C)C#Cc1cnc2c(c1)C(=O)N([C@H](C)CO)C[C@H](C)[C@@H](CN(C)C(=O)Cc1ccncc1)O2 | 1 | -2 | 6 | / | -1
Cc1cc(=O)oc2c(CN3CCCCC3)c(O)ccc12 | 46* | -3 | 7 | 0 | 0
COc1cc2c(c(OC)c1OC)C(=O)C(=Cc1ccccc1)O2 | -1 | -4 | -29* | -9 | 0
CCN(CC(=O)NCc1ccccn1)S(=O)(=O)c1cc(Cl)ccc1Cl | -2 | 3 | -3 | -15 | 0
CN1C(=O)S/C(=C\c2ccc(-n3cncn3)cc2)C1=O | -2 | 16 | -22* | 48* | -3
O=C(N[C@H]1CC[C@H](CC(=O)N2CCCCC2)O[C@@H]1CO)c1ccccn1 | / | / | 0 | / | -1
O=C(COC(=O)c1cccc(O)c1)Nc1ccc(OC(F)F)cc1 | 2 | / | -25* | 2 | 1
SMILES | ERAP1 inh | ARNT-TACC3 inh | Ecoli rRNA inh | PvdQ inh | F508del corr
Fc1ccc(NC(=S)Nc2cccc3cnccc23)cc1 | -7 | 30 | -8 | -1 | -3
Cc1cccc(-n2c(C)cc(C(=O)NC3CCCCC3)c2C)c1 | 6 | 2 | / | 3 | /
O=C(c1cccc(F)c1)N1CC(=O)N2[C@H](CO)[C@H](c3ccc(C4=CCCC4)cc3)[C@@H]2C1 | 1 | / | 1 | / | 1
NC(=NCCc1c[nH]c2ccccc12)NS(=O)(=O)c1cc(F)ccc1F | 43* | 6 | -14 | 0 | /
Cc1ccc(S(=O)(=O)N2CC[C@@H]3[C@H](CO)Nc4ccc(-c5ccccc5F)cc4[C@@H]32)cc1 | 1 | 2 | 0 | / | -2
COC(=O)c1ccc2nc(-c3ccc(C)cc3)c(Cc3ccc(C)cc3)n2c1 | 0 | / | -2 | / | -1
O=C(C[C@@H]1CC[C@H]2[C@@H](COC[C@@H](O)CN2C(=O)Nc2ccc(Cl)cc2)O1)N1CCCCC1 | -5 | -14 | -25 | / | -2
COc1ccc2c3c(n(C)c2c1)[C@H](CO)N(CC1CC1)CC31CCN(C(=O)Nc2c(C)noc2C)CC1 | 4 | / | 1 | / | 2
O=C(N/N=C/c1cc(Br)c(O)c(Br)c1)C1CC1 | 3 | -1 | -8 | -10 | 0
CC1Cc2ccccc2N1S(=O)(=O)c1cnc(Cl)c(Br)c1 (stereo not given) | 2 | -4 | -27* | -2 | 0
O=C(O)CN(CC(=O)O)CC(=O)O | 6 | 65* | 13 | -4 | -1
Cc1ccc(Nc2cc(C)nn2-c2nc(C)cc(=O)[nH]2)cc1 | / | 63* | / | 0 | /
Cc1ccccc1-c1ccccc1[C@H]1[C@@H](CO)N(C(=O)c2ccccc2)[C@H]1C#N | -1 | / | 4 | / | -1
O=C(C[C@@H]1C[C@H]2c3cc(NC(=O)CC4CC4)ccc3O[C@H]2[C@@H](CO)O1)NCc1ccccc1F | 1 | -3 | 2 | / | 3
O=C(N[C@H]1CC[C@@H](CCNC(=O)c2cnccn2)O[C@@H]1CO)c1ccc2c(c1)OCO2 | -1 | -3 | 0 | / | 1
COC(=O)c1cc(-c2cccs2)nn1-c1ccccc1 | 0 | -3 | -29* | 0 | 1
O=C(NCCSCc1ccco1)Nc1cc(Cl)cc(Cl)c1 | -2 | -3 | -51* | 8 | 0
O=C(COc1ccc(Cl)cc1)N(Cc1ccco1)C1CCS(=O)(=O)C1 (stereo not given) | -1 | -3 | -5 | -9 | -32
COc1cccc(CN2CC3(CCN(Cc4ccccn4)CC3)c3c([nH]c4cc(OC)ccc34)[C@H]2CO)c1 | 0 | / | 3 | / | 0
Cc1ccc(C)c(C(=O)COC(=O)C(C)N2C(=O)C3C4CCC(C4)C3C2=O)c1 (stereo not given) | 1 | 4 | -29* | -7 | -5
CCOC(=O)c1ccoc1CN1CCN(S(=O)(=O)c2ccc(C)c(C)c2)CC1 | -3 | -4 | -20* | -8 | -3
O=C(Nc1ccc(OC(F)(F)F)cc1)N1CCN(c2ccnc3cc(Cl)ccc23)CC1 | 1 | -3 | -29* | -2 | 4
Cc1ccc(C(=O)N/C(=C\c2cccs2)C(=O)NCCCn2ccnc2)cc1C | / | 71* | / | -9 | /
C[C@H]1CN([C@@H](C)CO)C(=O)c2cccc(NC(=O)c3ccc(-c4nccs4)cc3)c2O[C@H]1CN(C)S(=O)(=O)c1ccc(F)cc1 | -4 | -2 | -5 | / | -1
